Experimental data as given in the supplement of paper PMC10849652.
Targets with a hit are over-represented here; the source holds about 7,900 in all. About 0.6% of all pairs of compound and target were hits. Values without a mark were called inactive.

How the values were obtained:
Test in all cases: log2 fold change, soluble protein after heating vs DMSO (PISA); higher = thermal stabilisation; K562 cells, 10 uM, 30 min; active = over 0.2 and 3.5 SD of the protein, either way, in both replicates (recomputed)
[1] = compound: CS(=O)(=O)c1ccc(-c2cnc(N)c(C(=O)Nc3ccccc3)n2)cc1
Outline: (§1)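 Soluble protein was defined as the supernatant after 21,000xg for 90 min. It came from K562 cells at 2×10^6 cells/mL given 10 μM compound for 30 min, heated in aliquots for 3 min across 48°C-58°C, pooled, and extracted in PBS with 0.5% NP-40 at 4°C, and was quantified by TMTpro 16plex LC-MS/MS with equalised channel sums. Thermal stability against control samples, from duplicates, is reported as log2 fold change.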

[2] = compound: C[C@@H](Oc1cc(-c2cnn(C3CCNCC3)c2)cnc1N)c1c(Cl)ccc(F)c1Cl [crizotinib]
Outline: as §1

[3] = compound: C[C@@H]1COCCN1C2=NC(=NC(=C2)C3(CC3)S(=O)(=O)C)C4=C5C=CNC5=CC=C4
Outline: as §1

[4] = compound: C[C@H](C1=CC=C(C=C1)C(=O)NC2=C3C=CNC3=NC=C2)N
Outline: as §1

[5] = compound: C[C@H](Nc1ncnc2nc[nH]c12)c1cc2cccc(Cl)c2c(=O)n1-c1ccccc1 [duvelisib]
Outline: as §1

[6] = compound: Cc1cc(Nc2cc(CN3CCOCC3)c3nc(C)c(Cc4ccc(Cl)cc4F)n3n2)n[nH]1 [gandotinib]
Outline: as §1

[7] = compound: Cc1cc(Nc2cc(N3CCN(C)CC3)nc(Sc3ccc(NC(=O)C4CC4)cc3)n2)n[nH]1 [tozasertib]
Outline: as §1

[8] = compound: Cc1cc(SCc2sc(-c3ccc(C(F)(F)F)cc3)nc2C)ccc1OCC(=O)O
Outline: as §1

[9] = compound: Cc1ccc(-n2nc(C(C)(C)C)cc2NC(=O)Nc2ccc(OCCN3CCOCC3)c3ccccc23)cc1 [doramapimod]
Outline: as §1

[10] = compound: Cc1ccc(C(=O)N(CCCN)[C@@H](c2nc3cc(Cl)ccc3c(=O)n2Cc2ccccc2)C(C)C)cc1 [ispinesib]
Outline: as §1

UniProt Q92851, sequence (Q92851 whole entry, looked up): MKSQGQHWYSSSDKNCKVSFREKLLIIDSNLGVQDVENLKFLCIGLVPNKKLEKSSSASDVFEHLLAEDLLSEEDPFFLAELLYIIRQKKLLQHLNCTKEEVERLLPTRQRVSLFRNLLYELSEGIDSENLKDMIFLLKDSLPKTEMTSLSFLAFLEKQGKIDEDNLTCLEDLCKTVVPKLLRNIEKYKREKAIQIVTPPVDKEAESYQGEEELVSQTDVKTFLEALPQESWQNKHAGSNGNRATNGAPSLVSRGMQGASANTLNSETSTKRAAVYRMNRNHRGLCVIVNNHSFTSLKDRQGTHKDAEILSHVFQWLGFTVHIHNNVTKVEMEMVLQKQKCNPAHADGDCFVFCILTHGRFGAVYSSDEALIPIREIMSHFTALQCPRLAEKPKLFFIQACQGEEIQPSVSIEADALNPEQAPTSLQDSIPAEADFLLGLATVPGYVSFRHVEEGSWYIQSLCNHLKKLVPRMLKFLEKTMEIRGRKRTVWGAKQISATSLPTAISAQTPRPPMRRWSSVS
UniProt Q9NYV4, sequence (Q9NYV4 whole entry, looked up): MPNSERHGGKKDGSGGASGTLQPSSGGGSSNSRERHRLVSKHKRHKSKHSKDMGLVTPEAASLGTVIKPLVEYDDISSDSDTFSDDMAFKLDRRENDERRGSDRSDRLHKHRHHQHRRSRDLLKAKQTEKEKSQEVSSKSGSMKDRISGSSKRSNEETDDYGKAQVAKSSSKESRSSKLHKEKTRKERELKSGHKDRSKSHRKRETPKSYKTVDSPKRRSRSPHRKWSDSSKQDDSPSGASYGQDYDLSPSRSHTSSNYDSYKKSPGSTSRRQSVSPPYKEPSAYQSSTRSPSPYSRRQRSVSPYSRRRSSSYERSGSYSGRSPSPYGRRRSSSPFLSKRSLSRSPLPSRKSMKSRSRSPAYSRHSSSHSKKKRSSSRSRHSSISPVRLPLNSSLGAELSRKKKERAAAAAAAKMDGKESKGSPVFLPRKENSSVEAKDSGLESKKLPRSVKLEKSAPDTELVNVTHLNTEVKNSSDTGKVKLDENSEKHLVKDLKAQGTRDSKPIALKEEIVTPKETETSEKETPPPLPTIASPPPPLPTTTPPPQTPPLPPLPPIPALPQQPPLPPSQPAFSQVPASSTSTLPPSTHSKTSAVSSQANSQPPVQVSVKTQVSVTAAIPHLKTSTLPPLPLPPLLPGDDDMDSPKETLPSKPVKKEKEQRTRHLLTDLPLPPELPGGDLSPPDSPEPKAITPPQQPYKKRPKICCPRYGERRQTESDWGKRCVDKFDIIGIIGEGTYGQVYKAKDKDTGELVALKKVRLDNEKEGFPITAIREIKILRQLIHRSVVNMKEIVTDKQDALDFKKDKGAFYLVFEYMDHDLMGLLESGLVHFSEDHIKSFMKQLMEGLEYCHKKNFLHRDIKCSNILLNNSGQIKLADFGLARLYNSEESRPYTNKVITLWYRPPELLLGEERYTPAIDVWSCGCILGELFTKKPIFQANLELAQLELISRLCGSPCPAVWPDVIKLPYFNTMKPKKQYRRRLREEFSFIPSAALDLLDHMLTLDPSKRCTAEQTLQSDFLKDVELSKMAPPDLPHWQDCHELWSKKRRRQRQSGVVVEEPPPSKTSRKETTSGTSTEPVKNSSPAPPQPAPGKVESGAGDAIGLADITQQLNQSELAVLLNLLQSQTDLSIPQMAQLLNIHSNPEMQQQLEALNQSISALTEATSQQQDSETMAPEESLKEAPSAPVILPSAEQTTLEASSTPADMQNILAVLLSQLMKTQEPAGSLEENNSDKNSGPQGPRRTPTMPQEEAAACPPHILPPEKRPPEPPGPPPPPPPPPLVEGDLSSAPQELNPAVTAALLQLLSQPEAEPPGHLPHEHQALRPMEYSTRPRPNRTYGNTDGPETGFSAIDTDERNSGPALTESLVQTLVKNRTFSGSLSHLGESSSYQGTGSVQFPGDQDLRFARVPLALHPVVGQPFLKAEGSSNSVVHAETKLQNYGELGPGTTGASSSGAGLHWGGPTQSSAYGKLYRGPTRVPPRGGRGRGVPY
UniProt A5YKK6, sequence (A5YKK6 whole entry, looked up): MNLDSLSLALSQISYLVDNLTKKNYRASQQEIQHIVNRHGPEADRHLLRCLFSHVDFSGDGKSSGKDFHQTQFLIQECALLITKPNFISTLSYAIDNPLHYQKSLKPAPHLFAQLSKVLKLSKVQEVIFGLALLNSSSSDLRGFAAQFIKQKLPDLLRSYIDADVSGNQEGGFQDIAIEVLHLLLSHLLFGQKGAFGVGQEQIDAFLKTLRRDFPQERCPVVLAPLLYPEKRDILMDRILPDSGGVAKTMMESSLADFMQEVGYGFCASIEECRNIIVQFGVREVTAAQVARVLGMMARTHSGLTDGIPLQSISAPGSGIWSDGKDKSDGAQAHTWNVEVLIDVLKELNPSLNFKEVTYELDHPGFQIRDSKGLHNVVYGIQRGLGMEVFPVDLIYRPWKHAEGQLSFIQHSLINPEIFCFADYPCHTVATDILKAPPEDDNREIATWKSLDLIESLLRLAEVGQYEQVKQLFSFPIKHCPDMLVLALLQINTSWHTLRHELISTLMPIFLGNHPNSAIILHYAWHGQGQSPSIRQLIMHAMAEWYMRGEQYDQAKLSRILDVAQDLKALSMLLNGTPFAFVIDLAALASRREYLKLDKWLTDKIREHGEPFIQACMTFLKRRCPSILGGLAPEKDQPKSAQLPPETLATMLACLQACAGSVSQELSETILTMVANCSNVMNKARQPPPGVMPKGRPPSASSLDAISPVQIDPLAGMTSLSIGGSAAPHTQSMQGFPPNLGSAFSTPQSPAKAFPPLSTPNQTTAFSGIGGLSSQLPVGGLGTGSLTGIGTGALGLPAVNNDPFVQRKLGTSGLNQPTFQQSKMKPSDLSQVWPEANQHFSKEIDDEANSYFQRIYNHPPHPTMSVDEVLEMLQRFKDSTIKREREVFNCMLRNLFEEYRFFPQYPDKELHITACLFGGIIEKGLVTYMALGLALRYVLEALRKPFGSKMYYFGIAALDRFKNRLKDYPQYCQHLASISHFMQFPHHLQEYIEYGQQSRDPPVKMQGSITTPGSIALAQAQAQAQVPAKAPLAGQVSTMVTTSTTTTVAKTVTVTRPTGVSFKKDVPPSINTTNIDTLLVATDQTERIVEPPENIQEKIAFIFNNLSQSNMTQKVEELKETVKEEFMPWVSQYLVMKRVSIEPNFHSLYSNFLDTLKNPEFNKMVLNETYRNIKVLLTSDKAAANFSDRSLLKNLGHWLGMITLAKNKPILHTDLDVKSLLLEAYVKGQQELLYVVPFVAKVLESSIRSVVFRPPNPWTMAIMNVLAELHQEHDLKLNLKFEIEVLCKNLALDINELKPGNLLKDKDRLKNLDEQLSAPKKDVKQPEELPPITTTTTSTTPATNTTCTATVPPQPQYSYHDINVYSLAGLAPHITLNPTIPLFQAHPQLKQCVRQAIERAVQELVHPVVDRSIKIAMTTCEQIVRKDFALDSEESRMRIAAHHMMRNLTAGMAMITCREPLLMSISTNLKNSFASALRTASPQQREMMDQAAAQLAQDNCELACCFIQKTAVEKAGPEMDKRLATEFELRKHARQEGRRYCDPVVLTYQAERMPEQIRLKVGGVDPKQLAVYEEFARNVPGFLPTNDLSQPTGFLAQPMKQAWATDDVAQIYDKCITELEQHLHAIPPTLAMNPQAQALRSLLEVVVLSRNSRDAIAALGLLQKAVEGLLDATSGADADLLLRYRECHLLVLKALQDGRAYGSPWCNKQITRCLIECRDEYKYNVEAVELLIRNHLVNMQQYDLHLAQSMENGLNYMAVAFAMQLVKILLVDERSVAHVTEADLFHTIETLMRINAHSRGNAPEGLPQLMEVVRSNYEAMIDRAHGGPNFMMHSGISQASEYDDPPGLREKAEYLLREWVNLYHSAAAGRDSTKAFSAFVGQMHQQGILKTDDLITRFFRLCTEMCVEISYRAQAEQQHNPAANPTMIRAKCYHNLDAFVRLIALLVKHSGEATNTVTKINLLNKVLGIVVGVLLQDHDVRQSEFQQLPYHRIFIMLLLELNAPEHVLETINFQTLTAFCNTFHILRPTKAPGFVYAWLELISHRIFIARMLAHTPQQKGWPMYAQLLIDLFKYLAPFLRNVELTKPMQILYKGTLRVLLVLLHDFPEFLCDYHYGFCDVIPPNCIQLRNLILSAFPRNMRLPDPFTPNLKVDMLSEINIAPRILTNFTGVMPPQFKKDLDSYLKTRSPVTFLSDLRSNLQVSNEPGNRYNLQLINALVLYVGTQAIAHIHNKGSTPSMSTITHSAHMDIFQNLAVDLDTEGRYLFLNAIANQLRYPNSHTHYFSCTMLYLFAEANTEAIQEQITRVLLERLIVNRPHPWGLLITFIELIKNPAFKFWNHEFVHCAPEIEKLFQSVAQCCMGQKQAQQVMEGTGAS
UniProt Q16740, sequence (Q16740 whole entry, looked up): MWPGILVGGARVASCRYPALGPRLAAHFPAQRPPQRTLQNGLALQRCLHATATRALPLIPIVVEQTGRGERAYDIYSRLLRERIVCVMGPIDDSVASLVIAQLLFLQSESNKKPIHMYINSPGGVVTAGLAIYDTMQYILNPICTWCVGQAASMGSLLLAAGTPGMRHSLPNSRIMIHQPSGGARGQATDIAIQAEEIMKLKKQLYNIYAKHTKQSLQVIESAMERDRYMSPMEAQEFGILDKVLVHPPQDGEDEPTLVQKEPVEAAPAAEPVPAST
UniProt Q9Y6K0, sequence (Q9Y6K0 whole entry, looked up): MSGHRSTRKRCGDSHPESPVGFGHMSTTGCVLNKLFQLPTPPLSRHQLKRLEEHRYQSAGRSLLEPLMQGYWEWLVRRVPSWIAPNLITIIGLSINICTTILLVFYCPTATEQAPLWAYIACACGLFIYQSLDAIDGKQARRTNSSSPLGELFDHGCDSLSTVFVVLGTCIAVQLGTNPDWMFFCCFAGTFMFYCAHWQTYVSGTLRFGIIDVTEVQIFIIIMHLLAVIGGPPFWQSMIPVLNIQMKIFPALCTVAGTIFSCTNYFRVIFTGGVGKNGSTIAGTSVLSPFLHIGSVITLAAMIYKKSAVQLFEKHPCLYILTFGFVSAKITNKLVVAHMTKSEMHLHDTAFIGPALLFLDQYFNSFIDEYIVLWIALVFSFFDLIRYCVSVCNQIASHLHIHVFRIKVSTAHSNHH

Target	log2 fold change [1]	log2 fold change [2]	log2 fold change [3]	log2 fold change [4]	log2 fold change [5]	log2 fold change [6]	log2 fold change [7]	log2 fold change [8]	log2 fold change [9]	log2 fold change [10]
CELF2 isoform 3 (UniProt O95319)	-0.107	0.098	0.006	-0.038	-0.027	-0.027	-0.054	0.102	0.05	-0.066
C19orf53 (UniProt Q9UNZ5)	-0.125	0.092	-0.553	0.404	-0.15	0.316	0.022	0.03	0.174	-0.13
CSK (UniProt P41240)	0.082	-0.033	0.112	-0.004	-0.018	-0.018	0.026	0.046	0.003	-0.028
CES2 isoform 4 (UniProt O00748)	0.162	0.154	0.03	-0.079	0.019	0.048	-0.093	-0.188	0.144	-0.047
COX6B1 (UniProt P14854)	-0.001	0.184	0.195	0	0.163	-0.027	0.105	0	-0.06	0.226
CDK5RAP1 (UniProt Q96SZ6)	0.005	0.041	0.033	0.031	-0.006	0.033	0.003	-0.025	0.05	0.048
CNOT1 (UniProt A5YKK6)	0.006	-0.087	-0.034	0.033	0.013	-0.043	0.045	0.076	-0.025	-0.038
CRK (UniProt P46108)	0.043	-1.02 (active)	0.008	-0.064	-0.025	-0.096	-0.254	0.058	0.01	-0.004
CDC26 (UniProt Q8NHZ8)	0.036	0.153	0.016	0.212	-0.097	-0.033	0.096	-0.021	-0.017	0.406
CHEK1 (UniProt O14757)	0.011	-0.116	0.044	0.049	0.059	-0.122	-0.023	0.008	-0.009	0.039
CLPP (UniProt Q16740)	0.05	0.348 (active)	0.058	-0.025	0.006	0.008	-0.02	0.017	0.003	0.105
COQ9 (UniProt O75208)	0.02	-0.067	0.03	-0.064	-0.043	-0.029	0.009	0.032	-0.079	-0.055
CSNK1A1 (UniProt P48729)	-0.093	-0.115	-0.114	-0.073	-0.04	0.014	-0.034	0.017	0.024	-0.125
CA1 (UniProt P00915)	0.005	0	0.046	-0.094	-0.001	-0.036	0.018	0.019	-0.012	0.116
C19orf54 (UniProt Q5BKX5)	-0.026	0.025	0.182	0.127	0.072	-0.073	0.006	0.032	-0.061	-0.091
CASP9 (UniProt P55211)	0.088	0.002	0.014	0.014	0.104	-0.152	0.138	0.064	0.05	0.037
CNOT2 (UniProt Q9NZN8)	0.028	-0.019	0.038	0.046	-0.021	-0.045	-0.006	0.077	-0.012	-0.02
CEPT1 (UniProt Q9Y6K0)	0.055	-0.226	0.146	0.042	-0.022	-0.268	-0.019	0.047	0.021	-0.214
CIT isoform 4 (UniProt O14578)	-0.023	-0.077	-0.013	0.08	0.064	-0.001	0.093	-0.033	0.026	0.072
CETN3 (UniProt O15182)	-0.018	0.014	-0.084	-0.071	0.057	0.094	0.037	-0.094	-0.018	0
CDK12 (UniProt Q9NYV4)	-0.056	-0.054	-0.362	0.376	-0.161	-1.11 (active)	-0.125	0.051	0.299	0
CCNK isoform 4 (UniProt O75909)	-0.014	-0.023	0.073	-0.042	-0.06	0.324 (active)	0.157	0.016	0.157	0.03
CAVIN1 (UniProt Q6NZI2)	-0.023	-0.046	-0.34	0.174	-0.131	0.145	0.058	0.06	0.135	0.067
CDC123 (UniProt O75794)	-0.001	-0.246 (active)	0.074	-0.032	0.159	0.044	-0.049	0.115	0.003	0.013
CMTR1 (UniProt Q8N1G2)	0.02	0.014	0.011	0.059	0.05	0.025	0.002	0.029	-0.036	-0.002
COX5A (UniProt P20674)	-0.011	0.245	0.109	-0.092	0.249	0.12	0.029	0.011	-0.039	0.411 (active)
CSNK1D (UniProt P48730)	0.12	-0.103	-0.246	0.055	-0.039	0.054	-0.028	0.069	0.109	-0.116
CASP10 isoform 4 (UniProt Q92851)	0.006	-0.102	0.015	-0.137	-0.08	-0.128	0.177	0.201	0.028	-0.075
CHCHD2 (UniProt Q9Y6H1)	0	0.161	-0.017	-0.075	0.097	-0.107	0.059	-0.016	-0.037	0.066
CSTF3 (UniProt Q12996)	0.004	-0.07	0.025	0.019	0.061	0	-0.021	-0.031	-0.022	0.082
